# Assay results: paper PMC7862700, “An all-to-all approach to the identification of sequence-specific readers for epigenetic DNA modifications on cytosine”
# Key:
# Assay in all cases: DAPPL (digital affinity profiling via proximity ligation, sequencing); 10 mM Tris-HCl pH 7.5, 50 mM NaCl, 1 mM DTT, 4% glycerol, room temperature, 30 min; GST-TFs on glutathione beads, 16-mer random dsDNA library, 0.1% formaldehyde crosslink after washing; high values mean tight binding
# Details in all cases: protein: recombinant; tags: N-terminal GST; dsDNA, one strand shown
# ELK1 = biological target: T1, ELK1 (Homo sapiens, UniProt P19419 1-428)
# T1 sequence: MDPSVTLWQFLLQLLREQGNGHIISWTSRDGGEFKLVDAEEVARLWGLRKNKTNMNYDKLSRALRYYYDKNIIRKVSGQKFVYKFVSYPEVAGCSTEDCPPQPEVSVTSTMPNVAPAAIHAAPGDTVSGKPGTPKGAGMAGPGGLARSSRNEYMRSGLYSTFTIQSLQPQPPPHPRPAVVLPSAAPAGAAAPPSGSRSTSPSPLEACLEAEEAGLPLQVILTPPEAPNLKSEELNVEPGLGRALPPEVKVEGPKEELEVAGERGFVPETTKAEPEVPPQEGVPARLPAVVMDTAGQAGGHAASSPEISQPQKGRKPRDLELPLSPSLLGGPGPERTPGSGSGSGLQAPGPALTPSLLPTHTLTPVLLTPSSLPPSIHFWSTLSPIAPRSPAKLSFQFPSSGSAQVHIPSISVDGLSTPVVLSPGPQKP
# Outline: (§1)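 A tag-only sample was pooled with DNA-barcoded human transcription factors that had been expressed in yeast as GST fusions and captured on glutathione beads. The pools were incubated for 30 min at room temperature with 200 nmole of a random double-stranded 16-mer DNA library in Tris/NaCl/DTT/glycerol buffer, then washed, crosslinked with 0.1% formaldehyde, proximity-ligated (BsaI/T4 ligase, 1 h, 37 °C), PCR-amplified and sequenced on an Illumina NextSeq500. Binding signal is each hexamer's read frequency for a factor divided by its frequency for the tag-only sample.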
# GABPA = biological target: T2, GABPA (Homo sapiens, UniProt Q06546 1-454)
# T2 sequence: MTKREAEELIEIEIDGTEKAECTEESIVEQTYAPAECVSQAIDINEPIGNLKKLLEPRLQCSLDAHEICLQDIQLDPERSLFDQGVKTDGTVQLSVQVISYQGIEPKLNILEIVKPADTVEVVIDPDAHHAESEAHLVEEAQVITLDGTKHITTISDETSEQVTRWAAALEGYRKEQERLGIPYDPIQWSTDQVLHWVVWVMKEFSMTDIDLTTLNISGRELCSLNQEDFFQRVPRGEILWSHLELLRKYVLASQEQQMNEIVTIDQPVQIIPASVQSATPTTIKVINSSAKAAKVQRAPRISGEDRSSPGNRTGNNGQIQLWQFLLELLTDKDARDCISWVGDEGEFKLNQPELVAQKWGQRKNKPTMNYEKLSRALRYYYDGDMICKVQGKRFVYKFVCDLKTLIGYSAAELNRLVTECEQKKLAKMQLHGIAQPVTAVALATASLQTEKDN
# Outline: as §1
# ELF1 = ELF1 (Homo sapiens, UniProt P32519 1-619)
# Outline: as §1
# EHF = biological target: T3, EHF (Homo sapiens, UniProt Q9NZC4 1-300)
# T3 sequence: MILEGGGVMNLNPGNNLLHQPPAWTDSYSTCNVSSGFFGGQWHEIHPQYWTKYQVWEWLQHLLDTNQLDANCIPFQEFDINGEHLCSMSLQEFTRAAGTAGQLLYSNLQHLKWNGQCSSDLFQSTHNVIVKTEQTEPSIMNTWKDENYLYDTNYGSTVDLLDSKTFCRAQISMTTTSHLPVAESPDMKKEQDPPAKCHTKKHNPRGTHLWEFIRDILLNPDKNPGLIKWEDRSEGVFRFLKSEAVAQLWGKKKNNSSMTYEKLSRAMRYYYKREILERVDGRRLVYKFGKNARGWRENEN
# Outline: as §1
# SPIB = SPIB (Homo sapiens, UniProt Q01892 1-262)
# Outline: as §1
# FEV = biological target: T4, FEV (Homo sapiens, UniProt Q99581 1-238)
# T4 sequence: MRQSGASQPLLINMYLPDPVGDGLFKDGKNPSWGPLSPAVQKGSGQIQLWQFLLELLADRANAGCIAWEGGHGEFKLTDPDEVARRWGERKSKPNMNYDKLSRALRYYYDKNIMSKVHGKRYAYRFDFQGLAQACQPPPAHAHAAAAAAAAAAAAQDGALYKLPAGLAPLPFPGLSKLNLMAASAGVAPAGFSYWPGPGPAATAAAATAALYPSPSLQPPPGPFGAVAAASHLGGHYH
# Outline: as §1
# ETV5 = ETV5 (Homo sapiens, UniProt P41161 1-510)
# Outline: as §1
# ELF4 = ELF4 (Homo sapiens, UniProt Q99607 1-663)
# Outline: as §1
# ELK4 = biological target: T5, ELK4 (Homo sapiens, UniProt P28324-2 1-405)
# T5 sequence: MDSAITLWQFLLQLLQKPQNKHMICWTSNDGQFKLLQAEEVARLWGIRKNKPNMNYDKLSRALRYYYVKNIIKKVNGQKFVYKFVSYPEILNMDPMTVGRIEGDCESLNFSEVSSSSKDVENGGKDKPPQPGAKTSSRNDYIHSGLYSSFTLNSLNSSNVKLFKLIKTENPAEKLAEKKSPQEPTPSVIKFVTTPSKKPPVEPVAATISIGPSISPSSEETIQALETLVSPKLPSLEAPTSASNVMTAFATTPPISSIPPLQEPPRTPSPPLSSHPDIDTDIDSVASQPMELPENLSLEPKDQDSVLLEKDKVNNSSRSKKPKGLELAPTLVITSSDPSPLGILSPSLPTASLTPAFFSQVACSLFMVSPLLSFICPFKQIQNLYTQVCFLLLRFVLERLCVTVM
# Outline: as §1
# ETV2 = biological target: T6, ETV2 (Homo sapiens, UniProt O00321 1-342)
# T6 sequence: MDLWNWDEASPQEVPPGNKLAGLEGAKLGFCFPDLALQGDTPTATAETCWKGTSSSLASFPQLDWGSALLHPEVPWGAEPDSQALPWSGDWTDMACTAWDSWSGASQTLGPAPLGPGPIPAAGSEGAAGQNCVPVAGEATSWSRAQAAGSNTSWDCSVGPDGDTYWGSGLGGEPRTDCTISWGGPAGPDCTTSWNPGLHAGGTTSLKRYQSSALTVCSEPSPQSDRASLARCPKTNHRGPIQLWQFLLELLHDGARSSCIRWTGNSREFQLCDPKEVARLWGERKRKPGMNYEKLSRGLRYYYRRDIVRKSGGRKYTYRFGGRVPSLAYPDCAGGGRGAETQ
# Outline: as §1
# ELF3 = biological target: T7, ELF3 (Homo sapiens, UniProt P78545 1-371)
# T7 sequence: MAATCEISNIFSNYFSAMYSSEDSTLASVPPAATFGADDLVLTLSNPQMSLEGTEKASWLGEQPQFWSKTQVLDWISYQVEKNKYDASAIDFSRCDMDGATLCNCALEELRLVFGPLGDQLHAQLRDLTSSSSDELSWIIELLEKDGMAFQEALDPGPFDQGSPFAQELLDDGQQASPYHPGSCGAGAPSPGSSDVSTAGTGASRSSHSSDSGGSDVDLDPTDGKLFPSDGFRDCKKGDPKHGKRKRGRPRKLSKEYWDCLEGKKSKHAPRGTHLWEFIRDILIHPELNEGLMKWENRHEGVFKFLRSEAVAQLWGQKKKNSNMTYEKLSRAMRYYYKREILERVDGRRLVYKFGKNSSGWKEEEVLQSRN
# Outline: as §1
# ETV1 = ETV1 (Homo sapiens, UniProt P50549 1-477)
# Outline: as §1
# ERF = biological target: T8, ERF (Homo sapiens, UniProt P50548 1-548)
# T8 sequence: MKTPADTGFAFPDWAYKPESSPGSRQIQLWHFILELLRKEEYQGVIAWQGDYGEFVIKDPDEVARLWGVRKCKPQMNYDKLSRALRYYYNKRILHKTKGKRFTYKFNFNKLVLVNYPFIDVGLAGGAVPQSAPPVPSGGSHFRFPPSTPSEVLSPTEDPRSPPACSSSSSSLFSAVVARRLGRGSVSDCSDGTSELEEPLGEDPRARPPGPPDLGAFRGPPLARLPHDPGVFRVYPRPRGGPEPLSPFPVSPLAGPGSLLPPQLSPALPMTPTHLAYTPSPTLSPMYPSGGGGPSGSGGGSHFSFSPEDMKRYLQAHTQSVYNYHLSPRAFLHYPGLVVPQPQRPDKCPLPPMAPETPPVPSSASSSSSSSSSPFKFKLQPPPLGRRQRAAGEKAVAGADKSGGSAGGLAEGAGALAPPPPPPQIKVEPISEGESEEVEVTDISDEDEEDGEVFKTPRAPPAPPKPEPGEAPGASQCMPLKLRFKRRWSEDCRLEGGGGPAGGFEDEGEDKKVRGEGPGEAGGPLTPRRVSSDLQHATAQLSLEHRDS
# Outline: as §1
# ETV3L = biological target: T9, ETV3L (Homo sapiens, UniProt Q6ZN32 1-361)
# T9 sequence: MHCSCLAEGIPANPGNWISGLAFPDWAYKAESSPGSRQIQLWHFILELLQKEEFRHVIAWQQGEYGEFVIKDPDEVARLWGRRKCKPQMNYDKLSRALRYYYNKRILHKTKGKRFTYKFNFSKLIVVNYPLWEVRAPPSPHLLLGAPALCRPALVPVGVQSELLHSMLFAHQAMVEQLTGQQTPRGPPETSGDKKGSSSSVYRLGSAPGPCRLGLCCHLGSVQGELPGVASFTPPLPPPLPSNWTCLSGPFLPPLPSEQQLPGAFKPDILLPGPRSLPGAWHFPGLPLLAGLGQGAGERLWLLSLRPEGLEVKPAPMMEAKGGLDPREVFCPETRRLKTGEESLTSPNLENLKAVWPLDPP
# Outline: as §1
# ETS2 = biological target: T10, ETS2 (Homo sapiens, UniProt P15036 1-469)
# T10 sequence: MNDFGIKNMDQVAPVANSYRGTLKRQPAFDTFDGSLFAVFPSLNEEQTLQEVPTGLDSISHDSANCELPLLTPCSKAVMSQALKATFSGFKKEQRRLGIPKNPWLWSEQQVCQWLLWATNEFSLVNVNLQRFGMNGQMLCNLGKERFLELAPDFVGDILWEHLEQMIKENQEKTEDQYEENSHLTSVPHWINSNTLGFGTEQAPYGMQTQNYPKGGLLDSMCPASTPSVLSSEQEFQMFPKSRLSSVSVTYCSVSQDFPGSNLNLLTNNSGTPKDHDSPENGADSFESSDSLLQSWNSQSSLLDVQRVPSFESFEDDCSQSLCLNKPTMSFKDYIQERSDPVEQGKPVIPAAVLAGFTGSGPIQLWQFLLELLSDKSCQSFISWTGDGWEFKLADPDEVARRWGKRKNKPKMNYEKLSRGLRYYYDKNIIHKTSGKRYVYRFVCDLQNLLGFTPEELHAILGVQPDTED
# Outline: as §1
# SPDEF = biological target: T11, SPDEF (Homo sapiens, UniProt O95238 1-335)
# T11 sequence: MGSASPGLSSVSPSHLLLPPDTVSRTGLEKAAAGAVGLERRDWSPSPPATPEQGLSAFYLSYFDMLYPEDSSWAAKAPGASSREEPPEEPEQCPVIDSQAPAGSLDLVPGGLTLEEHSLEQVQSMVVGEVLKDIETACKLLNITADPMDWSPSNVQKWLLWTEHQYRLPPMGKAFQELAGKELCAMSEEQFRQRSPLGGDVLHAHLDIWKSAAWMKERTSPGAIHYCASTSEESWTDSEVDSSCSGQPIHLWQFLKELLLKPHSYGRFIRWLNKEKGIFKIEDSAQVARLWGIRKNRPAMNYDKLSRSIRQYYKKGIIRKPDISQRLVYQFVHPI
# Outline: as §1
# ETV7 = biological target: T12, ETV7 (Homo sapiens, UniProt Q9Y603 1-341)
# T12 sequence: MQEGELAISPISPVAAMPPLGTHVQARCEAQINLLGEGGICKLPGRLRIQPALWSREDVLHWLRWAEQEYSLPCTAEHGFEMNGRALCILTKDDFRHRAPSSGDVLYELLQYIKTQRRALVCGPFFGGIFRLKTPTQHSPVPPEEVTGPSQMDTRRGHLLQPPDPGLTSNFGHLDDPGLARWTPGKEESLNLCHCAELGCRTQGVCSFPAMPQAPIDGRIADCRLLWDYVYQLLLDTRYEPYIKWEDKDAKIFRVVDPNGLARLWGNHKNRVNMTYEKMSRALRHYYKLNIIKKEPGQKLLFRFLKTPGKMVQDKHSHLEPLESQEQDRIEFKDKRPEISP
# Outline: as §1
# ETV3 = biological target: T13, ETV3 (Homo sapiens, UniProt P41162-2 1-143)
# T13 sequence: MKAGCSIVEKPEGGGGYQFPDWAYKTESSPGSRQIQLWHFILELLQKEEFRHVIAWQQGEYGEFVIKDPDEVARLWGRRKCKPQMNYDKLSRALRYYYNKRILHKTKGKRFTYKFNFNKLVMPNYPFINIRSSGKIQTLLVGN
# Outline: as §1
# ETV6 = ETV6 (Homo sapiens, UniProt P41212 1-452)
# Outline: as §1
# ELF1, sequence (P32519 whole entry): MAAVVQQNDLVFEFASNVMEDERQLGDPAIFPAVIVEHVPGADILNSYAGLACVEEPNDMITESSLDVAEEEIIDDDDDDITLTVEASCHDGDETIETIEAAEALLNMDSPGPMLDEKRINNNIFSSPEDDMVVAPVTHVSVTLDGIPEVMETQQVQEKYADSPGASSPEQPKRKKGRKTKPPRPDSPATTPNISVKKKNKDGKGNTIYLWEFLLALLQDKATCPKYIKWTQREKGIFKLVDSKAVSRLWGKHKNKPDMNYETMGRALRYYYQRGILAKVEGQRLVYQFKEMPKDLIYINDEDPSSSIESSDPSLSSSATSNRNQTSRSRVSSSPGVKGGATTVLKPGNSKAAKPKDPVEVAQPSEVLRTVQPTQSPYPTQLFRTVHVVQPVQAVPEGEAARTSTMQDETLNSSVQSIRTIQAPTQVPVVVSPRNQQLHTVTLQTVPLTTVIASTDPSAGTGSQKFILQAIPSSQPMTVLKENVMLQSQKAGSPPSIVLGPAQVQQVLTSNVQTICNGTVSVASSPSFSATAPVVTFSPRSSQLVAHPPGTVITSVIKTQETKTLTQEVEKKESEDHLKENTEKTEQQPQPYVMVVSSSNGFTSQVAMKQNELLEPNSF
# ELF4, sequence (Q99607 whole entry): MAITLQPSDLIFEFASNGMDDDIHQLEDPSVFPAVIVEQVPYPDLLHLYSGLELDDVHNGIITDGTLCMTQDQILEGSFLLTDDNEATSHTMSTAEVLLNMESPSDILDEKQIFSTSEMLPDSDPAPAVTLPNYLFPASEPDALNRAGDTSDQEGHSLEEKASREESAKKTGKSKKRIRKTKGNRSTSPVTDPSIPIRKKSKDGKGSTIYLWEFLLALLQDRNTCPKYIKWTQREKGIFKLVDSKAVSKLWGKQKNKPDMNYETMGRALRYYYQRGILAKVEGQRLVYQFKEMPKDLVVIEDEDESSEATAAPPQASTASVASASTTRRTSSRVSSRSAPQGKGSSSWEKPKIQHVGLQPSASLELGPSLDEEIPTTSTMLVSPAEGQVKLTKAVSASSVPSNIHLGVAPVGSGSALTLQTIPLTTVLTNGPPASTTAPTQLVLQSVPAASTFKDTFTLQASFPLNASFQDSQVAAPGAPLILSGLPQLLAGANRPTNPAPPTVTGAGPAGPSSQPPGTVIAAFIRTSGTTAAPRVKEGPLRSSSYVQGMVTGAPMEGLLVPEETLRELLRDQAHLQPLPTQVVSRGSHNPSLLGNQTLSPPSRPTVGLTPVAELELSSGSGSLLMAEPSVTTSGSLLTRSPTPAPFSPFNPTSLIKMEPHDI
# SPIB, sequence (Q01892 whole entry): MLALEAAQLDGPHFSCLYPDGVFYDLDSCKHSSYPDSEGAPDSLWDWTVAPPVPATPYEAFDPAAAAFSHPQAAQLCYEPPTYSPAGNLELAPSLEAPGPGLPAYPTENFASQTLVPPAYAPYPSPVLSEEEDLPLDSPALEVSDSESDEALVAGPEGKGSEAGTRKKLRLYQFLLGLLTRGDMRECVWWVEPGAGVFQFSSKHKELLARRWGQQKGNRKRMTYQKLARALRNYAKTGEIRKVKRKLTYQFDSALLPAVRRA
# ETV1, sequence (P50549 whole entry): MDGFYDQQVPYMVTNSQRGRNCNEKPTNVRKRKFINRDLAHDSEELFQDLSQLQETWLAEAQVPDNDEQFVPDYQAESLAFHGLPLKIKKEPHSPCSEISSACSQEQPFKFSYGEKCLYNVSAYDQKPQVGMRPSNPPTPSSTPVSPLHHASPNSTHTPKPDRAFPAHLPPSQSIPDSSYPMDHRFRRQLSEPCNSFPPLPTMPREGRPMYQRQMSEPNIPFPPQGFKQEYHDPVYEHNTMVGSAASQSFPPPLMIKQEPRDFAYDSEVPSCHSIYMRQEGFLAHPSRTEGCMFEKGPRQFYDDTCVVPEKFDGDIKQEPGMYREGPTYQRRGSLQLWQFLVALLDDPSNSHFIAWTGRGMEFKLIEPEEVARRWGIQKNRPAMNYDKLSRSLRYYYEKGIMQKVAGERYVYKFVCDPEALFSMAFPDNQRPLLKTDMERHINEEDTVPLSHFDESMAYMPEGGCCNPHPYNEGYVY
# ETV6, sequence (P41212 whole entry): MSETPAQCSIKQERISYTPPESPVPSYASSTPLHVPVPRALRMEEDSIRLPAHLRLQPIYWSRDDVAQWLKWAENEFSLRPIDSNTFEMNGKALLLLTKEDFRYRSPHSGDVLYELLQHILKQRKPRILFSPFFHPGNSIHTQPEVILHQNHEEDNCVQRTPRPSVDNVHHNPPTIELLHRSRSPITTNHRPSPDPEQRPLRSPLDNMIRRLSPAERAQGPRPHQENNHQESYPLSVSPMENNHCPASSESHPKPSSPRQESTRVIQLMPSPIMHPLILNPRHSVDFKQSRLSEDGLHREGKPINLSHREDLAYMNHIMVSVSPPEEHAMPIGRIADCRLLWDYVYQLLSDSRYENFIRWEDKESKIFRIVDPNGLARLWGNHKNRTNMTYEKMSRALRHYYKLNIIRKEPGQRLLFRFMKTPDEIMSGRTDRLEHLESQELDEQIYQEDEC
# ETV5, sequence (P41161 whole entry): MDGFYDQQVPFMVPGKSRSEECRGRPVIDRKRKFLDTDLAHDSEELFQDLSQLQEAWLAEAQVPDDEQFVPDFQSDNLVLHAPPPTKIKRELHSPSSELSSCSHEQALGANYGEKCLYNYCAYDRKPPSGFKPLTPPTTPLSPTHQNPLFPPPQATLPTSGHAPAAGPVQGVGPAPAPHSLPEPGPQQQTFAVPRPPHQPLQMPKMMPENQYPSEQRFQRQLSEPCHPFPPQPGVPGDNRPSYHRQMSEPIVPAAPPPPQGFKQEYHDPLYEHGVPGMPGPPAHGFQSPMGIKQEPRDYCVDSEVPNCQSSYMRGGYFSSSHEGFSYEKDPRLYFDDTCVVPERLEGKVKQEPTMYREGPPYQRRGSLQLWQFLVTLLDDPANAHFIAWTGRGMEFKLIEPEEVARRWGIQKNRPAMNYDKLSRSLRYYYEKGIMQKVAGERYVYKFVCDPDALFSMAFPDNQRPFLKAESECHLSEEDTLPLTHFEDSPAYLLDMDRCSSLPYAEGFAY
sequence,measurement,setting,value
CATTAA,binding signal,ELK1,"1 fold enrichment (6-mer frequency, TF over GST control)"
same,binding signal,GABPA,"1.12 fold enrichment (6-mer frequency, TF over GST control)"
same,binding signal,ELF1,"1.07 fold enrichment (6-mer frequency, TF over GST control)"
same,binding signal,EHF,"1.01 fold enrichment (6-mer frequency, TF over GST control)"
same,binding signal,SPIB,"1.04 fold enrichment (6-mer frequency, TF over GST control)"
same,binding signal,FEV,"1.01 fold enrichment (6-mer frequency, TF over GST control)"
same,binding signal,ETV5,"1.07 fold enrichment (6-mer frequency, TF over GST control)"
same,binding signal,ELF4,"1.07 fold enrichment (6-mer frequency, TF over GST control)"
same,binding signal,ELK4,"1.02 fold enrichment (6-mer frequency, TF over GST control)"
same,binding signal,ETV2,"1.04 fold enrichment (6-mer frequency, TF over GST control)"
same,binding signal,ELF3,"1.05 fold enrichment (6-mer frequency, TF over GST control)"
same,binding signal,ETV1,"1.12 fold enrichment (6-mer frequency, TF over GST control)"
same,binding signal,ERF,"1.1 fold enrichment (6-mer frequency, TF over GST control)"
same,binding signal,ETV3L,"1.1 fold enrichment (6-mer frequency, TF over GST control)"
same,binding signal,ETS2,"1.04 fold enrichment (6-mer frequency, TF over GST control)"
same,binding signal,SPDEF,"1.01 fold enrichment (6-mer frequency, TF over GST control)"
same,binding signal,ETV7,"1.05 fold enrichment (6-mer frequency, TF over GST control)"
same,binding signal,ETV3,"1.02 fold enrichment (6-mer frequency, TF over GST control)"
same,binding signal,ETV6,"1.03 fold enrichment (6-mer frequency, TF over GST control)"
